PubChem BioAssay AID1259420 (Broad Institute, 2018)
“And” between values parts separate entries of the source, which are not always exact repeats. Equal values may be shown once. Out of some 1,000 compounds screened, about 250 (25%) were called active. Another 31% or so got no clear call; they are omitted. The list is a sample of the results. Potency and affinity values are given separately. A number with no mark means an inactive call. The rule behind the calls is not given here. Numbered stars: 1 amine (or outer) side, 2 acyl side, 3 side chain; on linkers, the order of the positions; unused ones are H or OH. Bridge positions count the residues as written; N and C are the ends. Square brackets hold non-standard residues; d marks the D form. Peptide text beside a SMILES is read from it. * marks the point of attachment. ξ: configuration not given here. pTerphenylCO(4''-OnC5H11) = CCCCCOc1ccc(-c2ccc(-c3ccc(C(=O)*)cc3)cc2)cc1; ξOrn(4,5-diOH) = O=C(C(CC(O)C(O)N[*:3])N[*:1])[*:2]; ξhTyr(βξ-OH,γξ-OH) = NC(C(=O)O)C(O)C(O)c1ccc(O)cc1; ξPro(3ξ-OH,4ξ-Me) = CC1CNC(C(=O)O)C1O; Hyp = O=C(O)[CH]1C[CH](O)CN1

Test: compound activity on host-cell Toxoplasma growth – dose response (AID 1259420);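 note: host cells were HeLa; final incubation lasted 72 hours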
Conditions: Toxoplasma gondii growth in host cells, no IFN-gamma

COc1cccc(-c2nn(CC3CC3)c3c2[C@@H]2CN(Cc4ccccc4)C[C@@H]2C3)c1
max activity (at 19.5 µM unless noted): 19.1%

Cc1ccc(Cl)cc1N(CC(=O)Nc1c(F)cccc1F)S(C)(=O)=O
max activity (at 19.5 µM unless noted): 8.21% [at 1.2 µM]

CC(=O)NCC(=O)N1CCC2(CC1)CC(c1ccccc1)C(=O)N2 (configuration not stated)
max activity (at 19.5 µM unless noted): -12.4% [at 10 µM]

CN(C)CCO[C@@H]1CN(C(=O)Cc2ccsc2)[C@H]2CCCO[C@@H]12
max activity (at 19.5 µM unless noted): -11.4% [at 10 µM]

CN1CCN(C(=O)Cc2ccsc2)Cc2cccnc21
max activity (at 19.5 µM unless noted): -16.3% [at 2.6 µM]

Cc1ccsc1C(=O)N1CCc2nc(-c3cnn(C)c3)nc(NC(C)C)c2C1
max activity (at 19.5 µM unless noted): -6.87%

Cc1ccccc1-c1ccc([C@@H]2[C@H]3CN(C(=O)c4ccncc4)CC(=O)N3[C@H]2CO)cc1
max activity (at 19.5 µM unless noted): 7.3% [at 5 µM]

CN1[C@@H]2Cn3c(ccc(/C=C/c4ccccc4)c3=O)[C@H]1[C@@H](C(=O)NC1Cc3ccccc3C1)[C@@H]2CO
max activity (at 19.5 µM unless noted): -16.6% [at 2.6 µM]

Cc1cnn(C(C)C(=O)N2CCc3[nH]nc(-c4ccc(F)c(F)c4)c3C2)c1 (configuration not stated)
max activity (at 19.5 µM unless noted): 14% [at 0.16 µM]

Nc1ccc(S(=O)(=O)NC(=O)c2ccccc2)cc1
max activity (at 19.5 µM unless noted): 6.39% [at 0.3 µM]

CO[C@H]1CCN(c2ccc(C)nn2)[C@H]1Cc1cnn(C)c1
max activity (at 19.5 µM unless noted): 46.8%

C[C@]12CCC3=C4CCC(=O)C=C4CC[C@H]3[C@@H]1CC[C@@]2(O)CC#N
max activity (at 19.5 µM unless noted): -3.24% [at 0.3 µM]

Cc1nnc(N2C[C@@H](Oc3ncccc3F)[C@@H]3OCCC[C@@H]32)s1
max activity (at 19.5 µM unless noted): -11.4% [at 0.16 µM]

C=CCO[C@@H]1CCN(c2cc(OC)ncn2)[C@H]1Cc1cnn(C)c1
max activity (at 19.5 µM unless noted): -8.84% [at 5 µM]

Cc1ccc(-c2cc(C(F)(F)F)nn2-c2ccc(S(N)(=O)=O)cc2)cc1
max activity (at 19.5 µM unless noted): -6.96% [at 0.08 µM]

COc1ccc(CN2C[C@@H]3C[C@H](C(=O)Nc4ccccc4)[C@@H](C2)O3)cc1
max activity (at 19.5 µM unless noted): 24.7%

CCCNC(=O)C[C@H]1CC[C@@H]2[C@H](COC[C@H](O)CN2C(=O)Nc2ccc(Cl)c(Cl)c2)O1
max activity (at 19.5 µM unless noted): 22.5%

CCCNC(=O)[C@@H]1[C@@H](CO)[C@@H]2Cn3c(ccc(C4=CCCCC4)c3=O)[C@@H]2N1Cc1ccccc1F
max activity (at 19.5 µM unless noted): 15.2%

O=C(c1ccc[nH]1)N1CCC2(CC1)COCCN(c1ncccn1)C2
max activity (at 10 µM): -14% | max activity (at 19.5 µM): 9.97%

CC(C)CCN1Cc2c(C(=O)NC3CCCCC3)ncn2-c2ccccc2S1(=O)=O
max activity (at 19.5 µM unless noted): 17.3%

CO[C@@H]1CCN(c2ncccn2)C[C@@H]1Cc1cccc(C)c1
max activity (at 19.5 µM unless noted): 13.3%

CCCCCOc1ccc(-c2ccc(-c3ccc(C(=O)NC4CC(O)C(O)NC(=O)C5C(O)C(C)CN5C(=O)C(C(C)O)NC(=O)C(C(O)C(O)c5ccc(O)cc5)NC(=O)C5CC(O)CN5C(=O)C(C(C)O)NC4=O)cc3)cc2)cc1 (stereo not drawn) ({pTerphenylCO(4''-OnC5H11)}-[ξOrn(4,5-diOH)]T[Hyp][ξhTyr(βξ-OH,γξ-OH)]T[ξPro(3ξ-OH,4ξ-Me)]; lactam 1-C; configuration not given here)
max activity (at 19.5 µM unless noted): 7.96% [at 0.6 µM]

O=C1N(c2ccccc2)c2ccccc2C1(Cc1ccncc1)Cc1ccncc1
max activity (at 19.5 µM unless noted): -9.88% [at 5 µM]

C/C=C/c1ccc(C2[C@H]3CNC[C@@H]2N3S(=O)(=O)c2ccccc2C)cc1 (some centres not stated)
max activity (at 19.5 µM unless noted): 20.6%

O=C(C[C@@H]1CC[C@@H]2[C@H](COC[C@@H](O)CN2C(=O)Nc2cc(Cl)cc(Cl)c2)O1)N1CCOCC1
max activity (at 19.5 µM unless noted): -20.4% [at 10 µM]

O=C(C[C@H]1CC[C@H]2[C@@H](COC[C@H](O)CN2S(=O)(=O)c2ccccc2)O1)NCC1CCCCC1
max activity (at 19.5 µM unless noted): -7.1% [at 0.3 µM]

O=C(C[C@H]1CC[C@@H]2[C@H](COC[C@@H](O)CN2Cc2ccc(Oc3ccccc3)cc2)O1)N1CCN(c2ccccc2)CC1
max activity (at 19.5 µM unless noted): 17.6%

O=C(C[C@@H]1CC[C@@H]2[C@H](COC[C@H](O)CN2S(=O)(=O)c2ccccc2F)O1)N1CCC(Cc2ccccc2)CC1
max activity (at 19.5 µM unless noted): -4.67% [at 0.3 µM]

O=C(C[C@@H]1CC[C@H]2[C@@H](COC[C@H](O)CN2Cc2ccc(Oc3ccccc3)cc2)O1)N1CCN(c2ccccc2)CC1
max activity (at 19.5 µM unless noted): -11.8% [at 1.2 µM]

O=C(C[C@H]1CC[C@@H]2[C@H](COC[C@H](O)CN2Cc2cc(F)ccc2F)O1)NCc1ccc(Oc2ccccc2)cc1
max activity (at 19.5 µM unless noted): 29.1% [at 10 µM]

O=C(C[C@H]1CC[C@H]2[C@@H](COC[C@@H](O)CN2Cc2cc(F)ccc2F)O1)NCc1ccc(Oc2ccccc2)cc1
max activity (at 19.5 µM unless noted): 24%

CCCNC(=O)C[C@H]1CC[C@H]2[C@@H](COC[C@@H](O)CN2C(=O)Nc2ccc(Cl)c(Cl)c2)O1
max activity (at 19.5 µM unless noted): -10.6% [at 10 µM]

O=C(C[C@H]1CC[C@H]2[C@@H](COC[C@H](O)CN2Cc2ccc(Oc3ccccc3)cc2)O1)N1CCN(c2ccccc2)CC1
max activity (at 19.5 µM unless noted): 19.6%

CCCNC(=O)[C@H]1[C@H](CO)[C@H]2Cn3c(ccc(C4=CCCCC4)c3=O)[C@H]2N1Cc1ccccc1F
max activity (at 19.5 µM unless noted): 26.7%

CCC(=O)N1CC(=O)N2[C@@H](CO)[C@H](c3ccc(C#CCC(C)C)cc3)[C@@H]2C1
max activity (at 19.5 µM unless noted): -4.73% [at 2.6 µM]

COc1cc(CN2C[C@@H]3N[C@H](C2)C3c2ccc(-c3ccc(C#N)cc3)cc2)cc(OC)c1 (some centres not stated)
max activity (at 19.5 µM unless noted): 9.2% [at 10 µM]

COc1cccc(-c2ccc(C3[C@@H]4CN(Cc5ccccn5)C[C@H]3N4)cc2)c1 (some centres not stated)
max activity (at 19.5 µM unless noted): 36.5%

COc1cccc(-c2ccc(C3[C@@H]4CN(C(=O)C5CCCCC5)C[C@H]3N4)cc2)c1 (some centres not stated)
max activity (at 19.5 µM unless noted): 23.3%

N#Cc1ccc(-c2ccc(C3[C@@H]4CN(S(=O)(=O)c5ccc(F)cc5)C[C@H]3N4)cc2)cc1 (some centres not stated)
max activity (at 19.5 µM unless noted): 31.5% and 12.6% and 34.4%

N#Cc1ccc(-c2ccc(C3[C@@H]4CN(C(=O)C5CCCCC5)C[C@H]3N4)cc2)cc1 (some centres not stated)
max activity (at 19.5 µM unless noted): 18.4%

Cn1cnc(S(=O)(=O)N2C[C@@H]3N[C@H](C2)C3c2ccc(-c3ccccc3F)cc2)c1 (some centres not stated)
max activity (at 2.35 µM): 9.35% | max activity (at 19.5 µM): 18.7%

Cc1ccccc1-c1ccc(C2[C@@H]3CN(Cc4cncnc4)C[C@H]2N3)cc1 (some centres not stated)
max activity (at 19.5 µM unless noted): -6.61% [at 10 µM]

CS(=O)(=O)N1C[C@@H]2N[C@H](C1)[C@@H]2c1ccc(-c2ccccc2)cc1
max activity (at 19.5 µM unless noted): 14.6% [at 2.6 µM]

O=C1CC2C(CCN2Cc2ccc(F)cc2)N1CCN1CCOCC1 (configuration not stated)
max activity (at 19.5 µM unless noted): -8.01% [at 5 µM]

O=C(Cc1ccccn1)N1CC(=O)N2[C@H](C1)[C@@H](c1ccc(C#CCC3CCCC3)cc1)[C@@H]2CO
max activity (at 19.5 µM unless noted): 30% [at 21 µM]

COC[C@H](N)C(=O)N1CCC(Cc2nnc(SC)n2C)CC1
max activity (at 19.5 µM unless noted): 7.97% [at 0.16 µM]

CCCNC(=O)[C@@H]1[C@@H](CO)[C@@H]2Cn3c(ccc(/C=C/c4ccccc4)c3=O)[C@@H]2N1CC1CC1
max activity (at 19.5 µM unless noted): -5.81% [at 10 µM]

Cc1cccc(-c2ccc(C3[C@@H]4CN(C(=O)Nc5ccc(F)cc5)C[C@H]3N4)cc2)c1 (some centres not stated)
max activity (at 19.5 µM unless noted): 30.6% [at 10 µM]

O=S(=O)(c1ccc(F)cc1)N1C[C@@H]2N[C@H](C1)C2c1ccc(/C=C/c2ccccc2)cc1 (some centres not stated)
max activity (at 19.5 µM unless noted): 27.1%

CCCNC(=O)N1C[C@@H]2N[C@H](C1)C2c1ccc(-c2cccc(F)c2)cc1 (some centres not stated)
max activity (at 19.5 µM unless noted): 16.2% [at 21 µM]

C/C=C/c1ccc(C2[C@@H]3CN(S(=O)(=O)c4cccc(OC)c4)C[C@H]2N3)cc1 (some centres not stated)
max activity (at 19.5 µM unless noted): -10.6% [at 0.16 µM]

O=C(Nc1cccc(F)c1)N1CCCCN2[C@H](CO)[C@@H](c3ccc(C#Cc4cccnc4)cc3)[C@@H]2C1
max activity (at 19.5 µM unless noted): 5.46% [at 5 µM]

O=C(c1cccc(F)c1)N1CCCCN2[C@H](C1)[C@H](c1ccc(C#CC3(O)CCCC3)cc1)[C@@H]2CO
max activity (at 10 µM): -12.3% | max activity (at 21 µM): -8.26%

O=C(NC1CCCC1)N1CCCCN2[C@H](CO)[C@@H](c3ccc(-c4cccnc4)cc3)[C@H]2C1
max activity (at 19.5 µM unless noted): 9.08% [at 0.038 µM]

CC(C)CC#Cc1ccc([C@@H]2[C@@H](CO)N3CCCCN(C(=O)Nc4ccccc4)C[C@@H]23)cc1
max activity (at 19.5 µM unless noted): 7.18% [at 2.6 µM]

O=C(c1cccc(F)c1)N1CCCCN2[C@H](C1)[C@@H](c1ccc(C#CC3(O)CCCC3)cc1)[C@@H]2CO
max activity (at 19.5 µM unless noted): 13.2%

O=C(Nc1cccc(F)c1)N1CCCCN2[C@H](C1)[C@@H](c1ccc(C#Cc3cccnc3)cc1)[C@@H]2CO
max activity (at 0.3 µM): -7.31% | max activity (at 19.5 µM): -13.4%

COCC#Cc1ccc([C@@H]2[C@H]3CN(C(=O)NC4CCCC4)CCCCN3[C@H]2CO)cc1
max activity (at 19.5 µM unless noted): 30.5%

O=C(NC1CCCC1)N1CCCCN2[C@@H](CO)[C@H](c3ccc(-c4cccnc4)cc3)[C@@H]2C1
max activity (at 19.5 µM unless noted): 11.1% [at 2.6 µM]

CNc1ncc(CN(C)C(=O)c2csc(C)n2)cn1
max activity (at 19.5 µM unless noted): -6.03% [at 5 µM]

Cc1cnc(N2C[C@@H](c3ccccc3)[C@@]3(CCNC3=O)C2)nc1
max activity (at 19.5 µM unless noted): 67.2%

CC1(C)C2CCC1(CS(=O)(=O)O)C(=O)/C2=C\c1ccc(/C=C2/C(=O)C3(CS(=O)(=O)O)CCC2C3(C)C)cc1
max activity (at 19.5 µM unless noted): 5.44%

Fc1ccccc1-c1ccc(C2[C@H]3CNC[C@@H]2N3CC2CC2)cc1 (some centres not stated)
max activity (at 19.5 µM unless noted): 11.6%
